In PubChem BioAssay AID720630 (Broad Institute, 2013):
Records with an inconclusive call do not appear. Active and inactive are the calls of the source. No rule for the calls is given here.

Assay: caspase-3/7 apoptosis induction in HUVEC, dose response, mechanism study for HRAS target identification, cell-based, multiple timepoints, luminescence, dry powder (AID 720630)
Settings: caspase-3/7 luminescence; for caspase activation: at 35 µM (top of the series)
[1] = measured here: max caspase activation timepoint 1, at 0.001 µM, test 1, stronger effect = higher value

SMILES | caspase activation | max activity [1] | max activity (measured here: max caspase activation timepoint 2, at 1 µM, test 2, stronger effect = higher value) | max activity (measured here: max caspase activation timepoint 3, at 0.008 µM, test 3, stronger effect = higher value) | max activity (measured here: max caspase activation timepoint 2, at 16 µM, test 2, stronger effect = higher value) | max activity (measured here: max caspase activation timepoint 3, at 4.2 µM, test 3, stronger effect = higher value)
Cc1onc(C(=O)N2CCN(C(c3ccc(Cl)cc3)c3ccc(Cl)cc3)CC2)c1[N+](=O)[O-] | -6.38% (inactive) | -21.9% | -18.4% | -32.1% |  | 
CCC(=O)N(c1ccc(OC)c(Cl)c1)C(C(=O)NCCc1ccccc1)c1cccs1 (stereo not drawn) | 8.9% (inactive) | -18.6% |  |  | -23.7% | -13.9%
